Pf apPOL block: Pf-apPOL inhibitors, biochemical, fluorescence; Recombinant Pf-apPOL, molecular beacon fluorescence, 1.5 h; Plasmodium falciparum apicoplast DNA polymerase (apPOL); actives 0.25% (n = 210,000); inhibition, % at 10 µM
mHTT CaM bind: mutant huntingtin-calmodulin interaction inhibitors – biochemical, AlphaScreen, primary screen | inhibition, % at 15 µM | AlphaScreen His-mHTT/GST-CaM binding, luminescence | actives 3.6% (n = 190,000) | P42858 | AID 1671202, 2021;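 further: 0% = both proteins with DMSO and 100% = one protein alone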
Starred values were filed as active, the others as inactive; nt = no result given; + = active, no number. The entries come from a sample that favours hits as a whole. No stated cut-off is given here; in the data, active means inhibition above about 50%; inactive means the rest.

SMILES | Pf apPOL block | mHTT CaM bind
CCN1CCN(c2ncc3c(n2)CCN(Cc2cc(Br)cs2)C3)CC1 | -1.3 | 34.2
O=C(CC(c1ccccc1)c1ccccc1)NCCn1nc(-c2ccc(F)cc2)ccc1=O | -13.0 | 94.8*
COc1ccccc1C(CC(=O)N1CCCC1)c1cnc2n1CC(C)CC2 (stereo not given) | -2.5 | 4.1
O=C(COc1cccc(Cl)c1)NCc1ccco1 | -19.5 | -3.9
N=C1NC(=O)/C(=C/c2cc(Br)c(O)c(Br)c2)S1 | 1.4 | 12.0
CC1CN(C(=O)CSc2ccccc2)CC1c1nc(-c2cccnc2)no1 (stereo not given) | -6.0 | -1.7
CC(C)Cc1ccc(-c2csc(Nc3ccc4c(c3)OCO4)n2)cc1 | -2.1 | 66.9*
Cc1ccc(N(CC(O)CN2C(=O)NC(C)(C)C2=O)S(=O)(=O)c2ccc([N+](=O)[O-])cc2)cc1 (stereo not given) | -3.1 | 61.0*
CCOc1ccccc1NC(=O)N1CCC2(CC1)Nc1ccccc1-n1cccc12 | -6.7 | 21.2
Cc1cc(N2CCN(C)CC2)nc2ccc(NC(=O)/C=C/c3ccc4c(c3)OCO4)cc12 | -3.1 | 51.0*
CCC(=O)N1CCN(c2nc3c(s2)CC(C(=O)Nc2cccc(CC)c2)CC3)CC1 (stereo not given) | -1.4 | 17.2
Cc1c(Cl)cccc1S(=O)(=O)N1CCCC(C)(C(=O)NCc2ccc(F)cc2)C1 (stereo not given) | 0.2 | 86.2*
O=C(Cc1ccccc1)Nc1ccc(N2CCCC2)cc1 | -10.0 | 92.4*
N=C1NC(=O)/C(=C/c2ccccc2Br)S1 | -3.5 | -5.0
CSC(=NC#N)SC=CC(=O)c1ccc(Br)cc1 | -3.2 | nt
COc1cc(/C=C/c2nc3ccccc3c(=O)n2CCO)ccc1O | -9.6 | 7.1
COCCCNC(=O)N1CCCC1c1ccc(Cl)cc1 (stereo not given) | -2.3 | -5.9
CCNC(=O)c1cn2ccnc(-c3ccc(OC)cc3)c2n1 | 7.1 | 5.5
CC(=O)c1ccc(NS(=O)(=O)c2ccc3[nH]c4c(c3c2)CCCCC4)cc1 | -1.3 | 70.3*
CC1(C)CC(=O)C2=C(C1)Nc1nc(-c3cccc(Cl)c3)nn1C2c1ccc2c(c1)OCO2 (stereo not given) | -2.1 | 60.8*
O=c1ccc(-c2ccccc2)nn1CCc1nc(-c2cccc(F)c2)no1 | -8.9 | 81.4*
O=C(Nc1cccc(F)c1)N1CCC2(CC1)Nc1cccnc1NC2=NCc1ccccc1 | -8.8 | 98.7*
Cc1ccc(C)c(NC(=O)CSc2cccc3cccnc23)c1 | -1.5 | 10.0
CCCSc1nnc2c(n1)OC(c1cccnc1)Nc1ccccc1-2 (stereo not given) | 51.9* | 0.0
CC(=O)N1c2ccc(S(=O)(=O)Nc3cccc(C)c3)cc2CC1C (stereo not given) | 7.6 | 6.0
SMILES | Pf apPOL block | mHTT CaM bind
Cn1nc(C(=O)NCc2ccccc2)c2c1CCN(C(=O)c1cccs1)C2 | -13.5 | 3.9
CC(=O)N1CCCC(c2ccnc(Nc3ccc(F)cc3)n2)C1 (stereo not given) | -8.4 | 14.8
O=CC1=C(c2ccccc2)Oc2ccccc2O1 | -6.0 | 51.4*
O=C(Nc1nnc(C2CC(=O)N(c3ccc(F)cc3)C2)o1)c1ccc(F)cc1 (stereo not given) | 0.0 | 15.8
Cc1c(C(c2ccco2)c2c(C)n(C)n(-c3ccccc3)c2=O)c(=O)n(-c2ccccc2)n1C | 3.3 | 1.0
CCNC(=O)c1cc2c(=O)n3cccc(C)c3nc2n(Cc2cccnc2)c1=N | -8.5 | 3.0
O=C(O)CC(NCc1ccc(Cl)c([N+](=O)[O-])c1)c1cccs1 (stereo not given) | 34.5 | -6.0
CC(C)(C)C1CCc2c(sc3c2C(=O)NC(c2ccc(O)c([N+](=O)[O-])c2)N3)C1 (stereo not given) | -4.9 | 59.0*
O=[N+]([O-])c1ccc(C2Nc3c(Cl)cccc3C3C=CCC32)cc1 (stereo not given) | 18.6 | 18.0
Cc1ccc(S(N)(=O)=O)cc1NC(=O)Nc1ccccc1 | -1.0 | -1.4
CC(=O)c1cccc(NS(=O)(=O)c2ccc3[nH]c4c(c3c2)CCCCC4)c1 | -3.8 | 99.0*
CCOc1ccc(Nc2c([N+](=O)[O-])cc([N+](=O)[O-])c3cccnc23)cc1 | -5.9 | 29.0
CCOc1ccc(CN2CCc3nc(N4CCN(CC)CC4)ncc3C2)cc1OCC | -4.5 | 20.0
COc1c(I)cc(Cl)c2cccnc12 | -4.3 | nt
O=C(CC1CCCC1)NCc1cc(-c2ccc(F)cc2)on1 | -8.0 | -22.0
Cn1nc(C(=O)NCc2ccccc2)c2c1CCN(C(=O)c1ccco1)C2 | -9.5 | 17.6
COc1ccc(C2CCCN2C(=O)c2c(F)cccc2F)cc1 (stereo not given) | -1.6 | -1.1
CCOc1ccc(CN2CCC(C)(O)C(N3CCCC3)C2)cc1OC (stereo not given) | 0.4 | 0.3
OCCCn1c(-c2ccc(F)cc2)csc1=Nc1ccc(F)cc1 | -3.3 | 59.0*
COc1ccc(C(=O)Nc2ccc(N3CCOCC3)cc2)cc1 | -3.4 | 5.1
CN(C)C=C1Cc2ccccc2C1=O | -10.9 | nt
Cc1ccccc1OCC(=O)N1CCN(C2=CC3=NC(C)CN3C=N2)CC1 (stereo not given) | -6.2 | 90.6*
CCCOc1ccc(C(=O)Nc2ccccc2C)cc1 | 90.0* | -6.9
COc1ccc(-n2c(SCC(=O)NC3CCCCC3)nc3n[nH]c(C)c3c2=N)cc1 | -2.8 | 79.0*
CC1(C)CC(N=NC2CC(C)(C)NC(C)(C)C2)CC(C)(C)N1 | nt | -7.4
SMILES | Pf apPOL block | mHTT CaM bind
COc1ccccc1NC(=O)c1ccc2c(c1)-c1ccccc1C2=O | 0.0 | 2.0
CCCCSCCCNC(=O)C(C)C1Sc2ccccc2NC1=O (stereo not given) | -14.1 | 1.0
O=C1CCSCC(C(=O)NC23CC4CC(CC(C4)C2)C3)N1 (stereo not given) | -0.7 | 2.4
O=C(CSc1n[nH]c(-c2ccccc2)n1)c1ccc(O)cc1O | -0.2 | 1.3
COc1ccc(Cl)cc1N1C(=O)CSC1c1ccc(F)cc1 (stereo not given) | -1.6 | -5.0
Cc1ccc(CNS(=O)(=O)c2cc(C(=O)Nc3ccc(C)c(F)c3)ccc2F)cc1 | -1.5 | 14.0
O=C(CCc1ccccc1)N1CCCC(COc2ccc(C(=O)N3CCCC3)cc2)C1 (stereo not given) | 2.7 | 7.4
CCOc1ccc(Nc2nc(-c3ccc(C)c(C)c3)cs2)cc1 | -8.7 | 24.7
Cc1ccc(NC(=O)N2CCC3(CC2)Nc2cc(F)ccc2-n2cccc23)cc1F | -4.0 | 86.5*
C=CC[n+]1ccc(/C=C/c2ccccc2O)c2ccccc21 | -4.1 | 69.0*
COc1ccc(NC(=O)Cn2ccc3sccc3c2=O)cc1 | 1.1 | -6.0
COc1ccc(C=C2Oc3c(ccc4c3CN(Cc3ccco3)CO4)C2=O)cc1OC | -29.1 | 58.0*
COc1ccc(-c2[nH]ncc2CN2CCCC2c2cc(C)on2)cc1OC (stereo not given) | 1.9 | 11.8
COc1cccc(NC2=C(n3nnc4ccccc43)C(=O)c3ccccc3C2=O)c1 | -0.6 | 8.0
O=C1/C(=C/c2cccc([N+](=O)[O-])c2O)Sc2ccccc21 | -3.7 | 15.0
Cc1ccc(N=C2NC(=O)C(CC(=O)Nc3ccccc3C)S2)cc1 (stereo not given) | -10.0 | 0.0
Nc1ccc(Oc2ccc(N)c(N)c2)cc1 | -9.5 | 87.6*
COc1ccc(C2N(c3ccc(OC)c(Cl)c3)C(=O)C3CCCN32)cc1 (stereo not given) | -4.2 | -3.3
Oc1ccc(-c2csc(Nc3ncccn3)n2)c(O)c1 | -2.6 | 9.0
COc1ccc(S(=O)(=O)Nc2ccc(Cl)c(Cl)c2)cc1 | -1.2 | -10.6
CC(=O)NC(=O)c1cc2ccccc2oc1=Nc1cccc(C)c1 | 1.6 | 2.0
O=[N+]([O-])c1cccc(N=Cc2cccc([N+](=O)[O-])c2O)c1 | 0.5 | 5.0

Screening results (PubChem BioAssay)
